Assay results as given in paper PMC7862700, “An all-to-all approach to the identification of sequence-specific readers for epigenetic DNA modifications on cytosine”.

Assays:
Assay in all cases: DAPPL (digital affinity profiling via proximity ligation, sequencing); 10 mM Tris-HCl pH 7.5, 50 mM NaCl, 1 mM DTT, 4% glycerol, room temperature, 30 min; GST-TFs on glutathione beads, 16-mer random dsDNA library, 0.1% formaldehyde crosslink after washing; high values mean tight binding
Details in all cases: protein: recombinant; tags: N-terminal GST; dsDNA, one strand shown
[1] = target: T1, FLI1 (Homo sapiens, UniProt Q01543 1-452)
T1 sequence: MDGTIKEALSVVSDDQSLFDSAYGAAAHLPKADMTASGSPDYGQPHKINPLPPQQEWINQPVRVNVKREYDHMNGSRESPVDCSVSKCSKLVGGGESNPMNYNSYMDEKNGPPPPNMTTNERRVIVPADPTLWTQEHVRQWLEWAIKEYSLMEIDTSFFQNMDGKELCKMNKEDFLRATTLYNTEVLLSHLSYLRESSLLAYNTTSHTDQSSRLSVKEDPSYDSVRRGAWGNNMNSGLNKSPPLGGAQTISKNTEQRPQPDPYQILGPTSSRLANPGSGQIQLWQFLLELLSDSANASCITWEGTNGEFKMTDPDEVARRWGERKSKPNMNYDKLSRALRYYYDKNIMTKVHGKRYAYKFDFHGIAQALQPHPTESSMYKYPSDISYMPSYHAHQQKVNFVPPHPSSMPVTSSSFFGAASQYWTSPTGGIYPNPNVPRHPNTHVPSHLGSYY
Summary of the method: (§1)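 Binding signal is defined as a hexamer's read frequency for one factor over its frequency for the tag-only sample. To obtain reads, GST-fused human transcription factors were expressed in yeast, captured on glutathione beads, barcoded with DNA and pooled with that sample. Pools met 200 nmole of a 16-mer random double-stranded DNA library in Tris/NaCl/DTT/glycerol buffer for 30 min at room temperature before washing, 0.1% formaldehyde crosslinking, proximity ligation (BsaI/T4 ligase, 1 h, 37 °C), PCR and Illumina NextSeq500 sequencing.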

[2] = target: T2, ELK1 (Homo sapiens, UniProt P19419 1-428)
T2 sequence: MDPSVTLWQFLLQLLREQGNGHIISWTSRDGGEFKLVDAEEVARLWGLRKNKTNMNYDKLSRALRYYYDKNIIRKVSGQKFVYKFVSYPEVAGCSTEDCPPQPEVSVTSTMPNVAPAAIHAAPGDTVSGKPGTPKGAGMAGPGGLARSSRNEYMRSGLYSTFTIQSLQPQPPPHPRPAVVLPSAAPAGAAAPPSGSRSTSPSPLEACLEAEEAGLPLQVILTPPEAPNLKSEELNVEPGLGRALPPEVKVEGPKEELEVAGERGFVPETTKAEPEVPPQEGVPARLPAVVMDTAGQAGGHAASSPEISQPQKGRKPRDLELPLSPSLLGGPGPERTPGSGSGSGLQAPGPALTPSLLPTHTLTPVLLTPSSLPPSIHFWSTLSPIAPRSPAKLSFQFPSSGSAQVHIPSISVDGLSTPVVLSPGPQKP
Summary of the method: as §1

[3] = target: T3, GABPA (Homo sapiens, UniProt Q06546 1-454)
T3 sequence: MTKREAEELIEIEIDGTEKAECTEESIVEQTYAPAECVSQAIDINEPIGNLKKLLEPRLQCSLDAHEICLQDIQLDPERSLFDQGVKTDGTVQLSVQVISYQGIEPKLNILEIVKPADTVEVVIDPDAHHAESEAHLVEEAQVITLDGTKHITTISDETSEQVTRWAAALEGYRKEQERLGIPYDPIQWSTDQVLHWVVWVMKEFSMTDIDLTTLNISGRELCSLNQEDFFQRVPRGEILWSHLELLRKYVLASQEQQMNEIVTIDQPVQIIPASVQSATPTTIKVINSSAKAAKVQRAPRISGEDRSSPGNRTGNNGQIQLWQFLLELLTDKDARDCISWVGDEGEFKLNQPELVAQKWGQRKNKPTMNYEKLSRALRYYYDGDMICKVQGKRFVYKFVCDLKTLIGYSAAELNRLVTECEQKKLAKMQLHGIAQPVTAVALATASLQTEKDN
Summary of the method: as §1

[4] = target: T4, ERG (Homo sapiens, UniProt P11308 1-479)
T4 sequence: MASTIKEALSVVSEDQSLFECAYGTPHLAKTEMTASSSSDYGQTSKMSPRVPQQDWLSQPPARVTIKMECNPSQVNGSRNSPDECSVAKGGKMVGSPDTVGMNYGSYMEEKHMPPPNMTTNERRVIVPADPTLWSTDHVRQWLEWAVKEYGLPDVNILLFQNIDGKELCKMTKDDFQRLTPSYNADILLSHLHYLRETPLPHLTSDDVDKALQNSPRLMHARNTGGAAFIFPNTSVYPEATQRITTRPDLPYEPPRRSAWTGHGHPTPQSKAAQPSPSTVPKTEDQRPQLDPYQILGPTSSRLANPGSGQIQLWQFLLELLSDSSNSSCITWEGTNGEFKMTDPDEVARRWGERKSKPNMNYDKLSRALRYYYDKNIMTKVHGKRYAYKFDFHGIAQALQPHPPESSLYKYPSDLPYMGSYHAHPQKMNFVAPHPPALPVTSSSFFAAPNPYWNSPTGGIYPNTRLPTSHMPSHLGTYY
Summary of the method: as §1

[5] = target: ELF1 (Homo sapiens, UniProt P32519 1-619)
ELF1, sequence (P32519 whole entry): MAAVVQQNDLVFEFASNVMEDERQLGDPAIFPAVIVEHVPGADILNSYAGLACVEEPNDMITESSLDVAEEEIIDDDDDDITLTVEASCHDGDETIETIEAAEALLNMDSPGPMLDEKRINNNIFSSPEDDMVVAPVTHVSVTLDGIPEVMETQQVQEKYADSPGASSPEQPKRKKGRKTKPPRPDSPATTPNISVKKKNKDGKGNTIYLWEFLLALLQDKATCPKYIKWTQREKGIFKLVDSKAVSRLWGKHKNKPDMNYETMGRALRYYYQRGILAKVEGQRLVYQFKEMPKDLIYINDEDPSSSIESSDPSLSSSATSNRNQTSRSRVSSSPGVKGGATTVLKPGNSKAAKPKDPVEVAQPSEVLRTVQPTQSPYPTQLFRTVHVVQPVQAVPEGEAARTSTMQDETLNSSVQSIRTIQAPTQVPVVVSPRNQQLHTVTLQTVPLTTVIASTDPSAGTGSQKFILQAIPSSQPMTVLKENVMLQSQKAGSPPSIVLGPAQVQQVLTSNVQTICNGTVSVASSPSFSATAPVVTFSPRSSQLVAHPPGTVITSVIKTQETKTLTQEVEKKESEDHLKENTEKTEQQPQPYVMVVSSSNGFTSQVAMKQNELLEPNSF
Summary of the method: as §1

[6] = target: T5, EHF (Homo sapiens, UniProt Q9NZC4 1-300)
T5 sequence: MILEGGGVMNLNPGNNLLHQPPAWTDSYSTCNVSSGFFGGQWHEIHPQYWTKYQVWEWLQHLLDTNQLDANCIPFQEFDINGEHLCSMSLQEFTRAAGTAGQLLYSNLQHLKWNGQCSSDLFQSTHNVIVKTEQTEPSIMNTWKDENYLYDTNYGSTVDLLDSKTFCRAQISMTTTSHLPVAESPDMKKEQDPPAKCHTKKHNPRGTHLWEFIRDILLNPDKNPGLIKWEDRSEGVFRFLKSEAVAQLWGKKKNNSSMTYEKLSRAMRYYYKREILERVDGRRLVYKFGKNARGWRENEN
Summary of the method: as §1

[7] = target: SPI1 (Homo sapiens, UniProt P17947 1-270)
Summary of the method: as §1

[8] = target: SPIB (Homo sapiens, UniProt Q01892 1-262)
SPIB, sequence (Q01892 whole entry): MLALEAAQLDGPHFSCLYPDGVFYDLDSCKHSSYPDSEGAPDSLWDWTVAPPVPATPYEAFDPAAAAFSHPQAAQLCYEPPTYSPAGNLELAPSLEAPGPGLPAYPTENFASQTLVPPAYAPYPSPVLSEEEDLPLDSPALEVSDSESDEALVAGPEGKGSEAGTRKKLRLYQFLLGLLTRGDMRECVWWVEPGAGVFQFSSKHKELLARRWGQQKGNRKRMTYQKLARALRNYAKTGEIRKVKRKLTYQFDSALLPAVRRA
Summary of the method: as §1

[9] = target: T6, ELK3 (Homo sapiens, UniProt P41970 1-407)
T6 sequence: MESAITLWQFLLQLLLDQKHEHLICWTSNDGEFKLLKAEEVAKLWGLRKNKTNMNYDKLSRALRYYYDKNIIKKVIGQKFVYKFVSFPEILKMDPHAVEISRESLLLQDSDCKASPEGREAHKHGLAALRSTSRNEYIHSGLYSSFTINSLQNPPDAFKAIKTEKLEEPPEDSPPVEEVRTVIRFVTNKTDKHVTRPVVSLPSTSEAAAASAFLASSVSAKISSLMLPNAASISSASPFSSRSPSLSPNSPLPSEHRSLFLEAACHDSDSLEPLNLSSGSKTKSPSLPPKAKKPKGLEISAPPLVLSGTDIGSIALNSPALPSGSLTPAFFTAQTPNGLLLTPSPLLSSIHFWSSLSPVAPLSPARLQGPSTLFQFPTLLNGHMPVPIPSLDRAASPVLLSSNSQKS
Summary of the method: as §1

Sequence	binding signal [1]	binding signal [2]	binding signal [3]	binding signal [4]	binding signal [5]	binding signal [6]	binding signal [7]	binding signal [8]	binding signal [9]
ATCTCG	1.41 fold enrichment (6-mer frequency, TF over GST control)	1.27 fold enrichment (6-mer frequency, TF over GST control)	1.42 fold enrichment (6-mer frequency, TF over GST control)	1.23 fold enrichment (6-mer frequency, TF over GST control)	1.39 fold enrichment (6-mer frequency, TF over GST control)	1.34 fold enrichment (6-mer frequency, TF over GST control)	1.37 fold enrichment (6-mer frequency, TF over GST control)	1.26 fold enrichment (6-mer frequency, TF over GST control)	1.26 fold enrichment (6-mer frequency, TF over GST control)
ACCTAC	1.22 fold enrichment (6-mer frequency, TF over GST control)	1.2 fold enrichment (6-mer frequency, TF over GST control)	1.21 fold enrichment (6-mer frequency, TF over GST control)	1.1 fold enrichment (6-mer frequency, TF over GST control)	1.27 fold enrichment (6-mer frequency, TF over GST control)	1.21 fold enrichment (6-mer frequency, TF over GST control)	1.18 fold enrichment (6-mer frequency, TF over GST control)	1.23 fold enrichment (6-mer frequency, TF over GST control)	1.13 fold enrichment (6-mer frequency, TF over GST control)
AACCTG	1.19 fold enrichment (6-mer frequency, TF over GST control)	1.2 fold enrichment (6-mer frequency, TF over GST control)	1.17 fold enrichment (6-mer frequency, TF over GST control)	1.09 fold enrichment (6-mer frequency, TF over GST control)	1.16 fold enrichment (6-mer frequency, TF over GST control)	1.22 fold enrichment (6-mer frequency, TF over GST control)	1.27 fold enrichment (6-mer frequency, TF over GST control)	1.12 fold enrichment (6-mer frequency, TF over GST control)	1.21 fold enrichment (6-mer frequency, TF over GST control)
CTCCTA	1.47 fold enrichment (6-mer frequency, TF over GST control)	1.19 fold enrichment (6-mer frequency, TF over GST control)	1.38 fold enrichment (6-mer frequency, TF over GST control)	1.22 fold enrichment (6-mer frequency, TF over GST control)	1.24 fold enrichment (6-mer frequency, TF over GST control)	1.25 fold enrichment (6-mer frequency, TF over GST control)	1.46 fold enrichment (6-mer frequency, TF over GST control)	1.4 fold enrichment (6-mer frequency, TF over GST control)	1.24 fold enrichment (6-mer frequency, TF over GST control)
CTTTAT	1.19 fold enrichment (6-mer frequency, TF over GST control)	1.19 fold enrichment (6-mer frequency, TF over GST control)	1.18 fold enrichment (6-mer frequency, TF over GST control)	1.16 fold enrichment (6-mer frequency, TF over GST control)	1.17 fold enrichment (6-mer frequency, TF over GST control)	1.34 fold enrichment (6-mer frequency, TF over GST control)	1.25 fold enrichment (6-mer frequency, TF over GST control)	1.19 fold enrichment (6-mer frequency, TF over GST control)	1.25 fold enrichment (6-mer frequency, TF over GST control)
TCCTCC	1.47 fold enrichment (6-mer frequency, TF over GST control)	1.61 fold enrichment (6-mer frequency, TF over GST control)	1.49 fold enrichment (6-mer frequency, TF over GST control)	1.58 fold enrichment (6-mer frequency, TF over GST control)	1.52 fold enrichment (6-mer frequency, TF over GST control)	1.61 fold enrichment (6-mer frequency, TF over GST control)	1.68 fold enrichment (6-mer frequency, TF over GST control)	1.6 fold enrichment (6-mer frequency, TF over GST control)	1.55 fold enrichment (6-mer frequency, TF over GST control)
CTCATG	1.29 fold enrichment (6-mer frequency, TF over GST control)	1.29 fold enrichment (6-mer frequency, TF over GST control)	1.26 fold enrichment (6-mer frequency, TF over GST control)	1.21 fold enrichment (6-mer frequency, TF over GST control)	1.32 fold enrichment (6-mer frequency, TF over GST control)	1.23 fold enrichment (6-mer frequency, TF over GST control)	1.27 fold enrichment (6-mer frequency, TF over GST control)	1.11 fold enrichment (6-mer frequency, TF over GST control)	1.26 fold enrichment (6-mer frequency, TF over GST control)
CTCTTA	1.35 fold enrichment (6-mer frequency, TF over GST control)	1.4 fold enrichment (6-mer frequency, TF over GST control)	1.45 fold enrichment (6-mer frequency, TF over GST control)	1.27 fold enrichment (6-mer frequency, TF over GST control)	1.51 fold enrichment (6-mer frequency, TF over GST control)	1.23 fold enrichment (6-mer frequency, TF over GST control)	1.4 fold enrichment (6-mer frequency, TF over GST control)	1.32 fold enrichment (6-mer frequency, TF over GST control)	1.36 fold enrichment (6-mer frequency, TF over GST control)
